In the library only some 1.8% were active in any assay of this set; here they are far more common.
VDR inh – blocks the human vitamin D receptor. P11473. VDR-SRC2-3 peptide fluorescence polarization, 2 h. Potency, µM, most hits filed as inhibitors. actives 0.93% (n = 400,000). AID 504847
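FP read-out; VDR + SRC2-3 coactivator peptide; 23 nl compound by pintool; 2 h RT incubation; reagents held at 4 deg C, protected from light.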
rTrxR1 inhibitor – inhibitors of rat thioredoxin reductase 1. Potency, µM (top dose mostly 114 µM), usual class: inhibitors. recombinant rTrxR1, NADPH fluorescence consumption, selenite substrate. actives 1% (n = 390,000); also: nearly all actives have a fitted effect of over 65% in size
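Rat TrxR1 (90 nM in the dispensed reagent) was pre-reduced with 400 uM NADPH for 5 min at room temperature, then incubated with compound for 15 min. After 400 uM selenite was added, NADPH fluorescence (Ex 340/Em 450 nm) was followed for 8 min.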
TrxR1 substrate – substrates of rat thioredoxin reductase 1. O89049. purified TrxR1 substrate turnover, NADPH consumption readout. Potency, µM (titrated, usually from 114 µM). actives 0.01% (n = 390,000). AID 588456; also: nearly all actives have a fitted effect of over 50% in size
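Rat TrxR1, dispensed at 90 nM, was prereduced with 400 uM NADPH (final) for 5 min at ~22 deg C, then incubated with compound 15 min before 400 uM selenite. A first-read NADPH fluorescence drop versus no-compound background flagged substrates.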
Vif-APOBEC3F blk – blocks the Vif interaction with APOBEC3F. Potency, µM (doses to about 46.1 µM). HeLa A3F-eYFP + Vif (tagged APOBEC3F with the HIV-1 protein that degrades it), YFP fluorescence increase. actives 0.2% (n = 390,000). AID 602313; also: nearly all actives have a fitted effect of over 65% in size
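Fluorescence increase (Ex 488/Em 500-530) after overnight compound treatment at 37 deg C flags inhibition of Vif-driven A3F-eYFP loss in stable HeLa A3F-eYFP/Vif cells seeded overnight beforehand.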
Vif-APOBEC3G blk – blocks the Vif interaction with human APOBEC3G; Q9HC16; HeLa A3G-eYFP + Vif (tagged APOBEC3G with the HIV-1 protein that degrades it), YFP fluorescence, overnight; Potency, µM (series often up to 46.1 µM), hits mostly inhibitors; actives 0.076% (n = 410,000); also: nearly all actives have a fitted effect of over 60% in size
Target sequence (Q9HC16 whole entry, looked up): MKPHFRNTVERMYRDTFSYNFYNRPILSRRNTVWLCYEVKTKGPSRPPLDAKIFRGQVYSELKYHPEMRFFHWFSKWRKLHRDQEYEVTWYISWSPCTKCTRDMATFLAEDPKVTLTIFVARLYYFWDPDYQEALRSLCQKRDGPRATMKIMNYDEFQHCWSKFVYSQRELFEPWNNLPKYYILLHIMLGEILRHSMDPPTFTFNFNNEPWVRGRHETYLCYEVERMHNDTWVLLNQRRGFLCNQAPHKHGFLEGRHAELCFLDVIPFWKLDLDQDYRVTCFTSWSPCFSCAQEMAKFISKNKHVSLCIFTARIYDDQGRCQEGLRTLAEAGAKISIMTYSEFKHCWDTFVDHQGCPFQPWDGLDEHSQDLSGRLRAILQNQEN
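HeLa cells stably expressing Vif and C-terminally eYFP-tagged A3G, seeded overnight at 37 deg C, then exposed to compound by pintool overnight at 37 deg C. Rise in yellow fluorescence (Ex 488/Em 500-530, Acumen) marks blocked Vif-driven A3G degradation.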
Numbers stand for hits; n = inactive; u = inconclusive; x = no result given; ! = not confirmed by another sample; [ ] = dose if it differs, or a comment. Calls follow the shape of the dose curve; as a rule, active = well fitted curve in the direction sought with a large enough effect; inconclusive = small, poorly fitted or top-dose-only effect, or another doubt; inactive = no such curve, though single readings can be large; an effect the other way counts as inactive or inconclusive.

SMILES	VDR inh	rTrxR1 inhibitor	TrxR1 substrate	Vif-APOBEC3F blk	Vif-APOBEC3G blk
Cc1cc2c(N=O)c(NO)ccc2[nH]1	n	n	n	u	5.62µM
CC(=O)N/N=C/c1ccc([N+](=O)[O-])o1	n	x	x	x	x
COc1ccc(C(=O)NC(=S)Nc2ccc(S(=O)(=O)Nc3cc(OC)ncn3)cc2)cc1	n	44.7µM	n	n	n
CC1=Nc2ccccc2/C1=C/c1ccc(N(C)C)cc1	x	n	n	x	n
COc1ccc(C(C)=O)cc1COC(=O)c1c(C)noc1C	n	35.5µM	n	n	n
Cc1ccc(S(=O)(=O)N2CN(Cc3ccco3)c3nc4ccccc4nc32)cc1	n	u	n	n	n
CN1CCO/C1=C(\C(Cl)=C(Cl)Cl)[N+](=O)[O-]	n	n	n	n	n
CC1(C)COC(c2ccc(F)c([N+](=O)[O-])c2)=N1	n	18µM	n	n	n
CCC(CO)Oc1cc(NCc2ccc(C)cc2)c2ncn(C(C)C)c2c1 (centres undefined)	n	u	n	n	n
COc1ccc(OC)c(CCNC(=O)CCc2cn(C)c3ccccc23)c1	n	n	n	n	n
COc1ccc(CN2CC[C@H]3C=CC[C@@H](C(=O)NC4CCCCC4)[C@H]3C2=O)cc1OC	x	n	n	x	n
COc1ccc(NC(=O)CCCS(=O)(=O)c2nc(-c3ccccc3OC)cc(C(F)(F)F)n2)c(OC)c1	u	u	n	n	n
CCOC(=O)N1CCC(Nc2nc3ccccc3n3nnnc23)CC1	n	n	n	10µM	n
COc1ccc(/C=C/c2ccccc2)cc1C1C2C=CCCC2(C)C(=O)N1Cc1ccccc1 (centres undefined)	n	n	n	x	n
Oc1ccc2c(c1)OCC1(O)Cc3cc(O)c(O)cc3C21 (centres undefined)	79.4µM	4.47µM	n	n	n
Fc1ccccc1Nc1nc2ccccc2n2nnnc12	n	n	n	25.1µM	n
COc1cccc(/C=C/C(=O)c2c(O)cc(C)oc2=O)c1O	u	u	n	n	u
CCOc1ccc(S(=O)(=O)N(C(=O)c2ccco2)c2cc3sc(=O)oc3c3ccccc23)cc1	32µM	n	n	n	n
O=S(=O)(Nc1nc2ccccc2nc1Nc1cccc(S(=O)(=O)N2CCCCC2)c1)c1ccccc1	n	n	n	10µM	u
CC(=O)N1CCc2cc(C(=O)CN3CCN(C(=O)c4ccco4)CC3)ccc21	n	16µM	n	n	n
C(=C\c1ccnc2ccccc12)/c1cccs1	x	n	n	x	n
CCC(=O)NC1Cc2ccccc2C(c2ccccc2)C1 (centres undefined)	n	x	x	x	x
Cc1cc(NC(=O)C2CCN(S(=O)(=O)c3cccc4nsnc34)CC2)ccc1Br	n	n	n	n	n
O=C(NC(=S)NCc1ccc(F)cc1)c1ccccc1	n	13µM	n	n	n
COCCNc1ccnc(-c2c(C)noc2C)n1	n	x	x	x	x
SMILES	VDR inh	rTrxR1 inhibitor	TrxR1 substrate	Vif-APOBEC3F blk	Vif-APOBEC3G blk
COc1ccc(C(C)=O)cc1COC(=O)c1ccc(OCc2c(C)noc2C)cc1	n	n	n	n	n
COc1ccc2sc(N(Cc3cccnc3)C(=O)C3COc4ccccc4O3)nc2c1 (centres undefined)	n	n	n	n	n
COc1ccc(NC(=O)CSc2nc3c(oc4ccccc43)c(=O)n2Cc2ccco2)cc1Cl	n	n	n[0.457 µM]	8.91µM	u
COc1ccc(-c2nnc(SCC(=O)Nc3ccc(C(C)=O)cc3)nc2-c2ccc(OC)cc2)cc1	n	n	n	u	n
O=C(CSc1ccc(-c2ccco2)nn1)c1cccc([N+](=O)[O-])c1	u	15.8µM	n	n	n
COc1cccc(-c2nc(NCc3cccs3)c3ccccc3n2)c1	50.1µM	x	x	x	x
Cc1ccc2c(C(=O)CNC3=NCCS3)c(C)[nH]c2c1	x	n	n	x	n
CC(C)c1cnc2c(c1SCc1cccc(F)c1)c(=O)n(C)c(=O)n2C	n	n	n	n	n
COC(=O)[C@@]1(C)[C@H]2C(=O)N(C)C(=O)[C@H]2[C@H]2CN=C(SCC(=O)c3ccccc3)N21	32µM	n	n	n	n
Cc1ccc2nccc(/C=C/c3ccc(N(C)C)cc3)c2c1	x	n	n	x	3.5µM
O=C(N=c1ccn(-c2nc3ccccc3nc2NS(=O)(=O)c2ccccc2)cc1)c1cccs1	n	n	n	25µM	u
COCCn1c(SCC(=O)c2ccc3c(c2)OCCO3)nnc1-c1ccco1	n	u	n	n	n
CCOC(=O)c1c(C)[nH]c(C)c1C(=O)COC(=O)/C=C/c1ccc(OC)cc1	n	n	n	n	u
O=C(CSc1nccn(-c2cccc(F)c2)c1=O)Nc1ccc(Cl)cc1F	89.1µM	n	n	n	n
OC(CN1C=CCc2ccccc21)c1ccc(Cl)cc1Cl (centres undefined)	x	n	n[0.0914 µM]	x	n
COc1ccc(S(=O)(=O)c2cn(C)c3cc(N4CCOCC4)c(F)cc3c2=O)cc1	n	n	n	n	n
O=C1CCCN1CCC1CCN(C2CC(=O)N(c3ccc(Cl)cc3)C2=O)CC1 (centres undefined)	n	40µM	n	n	n
Cc1ccc(C(C)NC(=O)c2cccnc2)cc1 (centres undefined)	n	n	n	n	n
COC(=O)c1cc(NC(=O)c2ccccc2)c(=O)oc1C	n	n[11.4 µM]	n[11.4 µM]	n	n
Cc1c(C)c2c(OCC(=O)N3CCC(C(=O)O)CC3)cc3c(c2oc1=O)CCC(C)(C)O3	n	79.4µM	n	n	n
CC1CCC(NC(=O)CCS(=O)(=O)c2ccc3c(c2)NC(=O)CS3)CC1 (centres undefined)	n	n	n	n	n
O=C(CCl)NC(=O)NC12CC3CC(CC(C3)C1)C2	n	14.1µM	n	n	n
CCCC(=O)Nc1c(I)cc(I)c(C[C@H](CC)C(=O)O)c1I	n	x	x	x	x
Cc1cccc(Cn2cnc3c(cnn3C(C)(C)C)c2=O)c1	x	n	n	x	n
COc1ccc(CCN(Cc2cc3cc(C)ccc3[nH]c2=O)C(C)=O)cc1OC	n	n	n	n	n
COCCn1c(SCC(=O)N2CCCC2)nnc1C(C)C	n	n	n	n	n
COc1ccc2nc3ccccc3nc2c1NC(=O)c1ccc(Cl)cc1Cl	n	n	n	u	4µM
